Source: PubChem BioAssay (NCATS)
Inconclusive results are not listed. Activity calls are given as the source filed them. The call rests on the fitted dose curve; in most records, active means well fitted curve in the direction sought with a large enough effect; inconclusive means small, poorly fitted or top-dose-only effect, or another doubt; inactive means no such curve, though single readings can be large; an effect the other way counts as inactive or inconclusive.

Columns and labels:
[1] = molecular target: Cellular tumor antigen p53 (Homo sapiens) (UniProt P04637); test: Primary qHTS for small molecule compounds that upregulate eGFP-tagged delta133p53alpha (in N-terminal) cells. (AID 2060322); conditions: NCI-H358 eGFP-delta133p53alpha fluorescence, 24 h; activation: active compounds read high;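 further: series mostly up to about 56 µM; 0% = DMSO vehicle and 100% = reference activator; nearly all actives have a fitted effect of over 75% in size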
Procedure, shortened: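 NCI-H358 cells pre-induced 24 h with 10 ng/ml doxycycline to express N-terminal eGFP-delta133p53alpha, then dosed 24 h at 37C without doxycycline; fixed, Hoechst-stained, GFP intensity by laser scanning cytometry, normalized to DMSO (0%) and 57.5 uM 5-azacytidine (100%).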

[2] = molecular target: Aldehyde dehydrogenase, mitochondrial (Homo sapiens) (UniProt P05091); test: qHTS for Inhibitors of the Aldehyde Dehydrogenase Family (ALDH2) Primary screen (AID 2061308);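 further: plate controls were vehicle for no effect and reference inhibitor for full effect; nearly all actives have a fitted effect of over 55% in size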
[3] = molecular target: Retinaldehyde dehydrogenase 3 (Homo sapiens) (UniProt P47895); test: qHTS for Inhibitors of the Aldehyde Dehydrogenase Family (ALDH1A3) Primary screen (AID 2061315);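 further: plate controls were DMSO vehicle for no effect and reference inhibitor for full effect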

Sequence of Cellular tumor antigen p53 (Homo sapiens) (P04637 whole entry, looked up): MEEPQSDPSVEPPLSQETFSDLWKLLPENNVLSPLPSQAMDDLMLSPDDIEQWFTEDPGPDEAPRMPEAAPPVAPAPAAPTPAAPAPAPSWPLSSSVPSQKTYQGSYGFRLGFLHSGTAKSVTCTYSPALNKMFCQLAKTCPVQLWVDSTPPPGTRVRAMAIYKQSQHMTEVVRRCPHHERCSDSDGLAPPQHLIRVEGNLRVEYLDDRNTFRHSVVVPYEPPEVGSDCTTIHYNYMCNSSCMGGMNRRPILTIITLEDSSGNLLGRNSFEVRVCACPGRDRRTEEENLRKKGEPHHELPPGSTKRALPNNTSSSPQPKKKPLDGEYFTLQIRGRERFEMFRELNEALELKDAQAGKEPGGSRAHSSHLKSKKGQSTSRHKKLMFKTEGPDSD

CC(=O)O[C@@H]1C(O)C[C@@]2(C)C(CC[C@@H](C)C23Cc2c(O)cc4c(c2O3)CNC4=O)C1(C)C (stereo partly specified)
inactive: activation [1] -14.5% | Potency [2] | Potency [3]

COc1cc2c(cc1OC)CN(C(=O)[C@@H](NCc1ccncc1)C(C)(C)C)CC2
inactive: activation [1] 5.25% | Potency [2] | Potency [3]

O=C(O)C(O[C@@H]1O[C@H](CO[C@@H]2O[C@H](CO)[C@@H](O)[C@H](O)[C@H]2O)[C@@H](O)[C@H](O)[C@H]1O)c1ccccc1 (stereo partly specified)
inactive: activation [1] -16% | Potency [2] | Potency [3]

COC(=O)C[C@H]1C(C)(C)[C@H](OC(=O)C(C)C)[C@@]2(O)C(=O)[C@]1(C)C1CC[C@]3(C)C(CC(=O)O[C@H]3c3ccoc3)[C@]13O[C@@H]32 (stereo partly specified)
inactive: activation [1] -17.6% | Potency [2] | Potency [3]

C=C(C(=O)O)[C@@H]1CC[C@@]2(C)CC[C@@H](O)C(=C)C2C1 (stereo partly specified)
inactive: activation [1] 22.9% | Potency [2] | Potency [3]

CCOC(=O)c1cnn(-c2ccccc2)c1NC(=O)c1cc2nc(-c3ccco3)cc(C(F)(F)Cl)n2n1
inactive: activation [1] 0.955% | Potency [2] | Potency [3]

CC1CCCC2OC2C(=O)c2c(O)cc(O)cc2CC(=O)O1 (stereo unspecified)
inactive: activation [1] 16% | Potency [2] | Potency [3]

CC(C)C[C@H](NC(=O)[C@@H]1O[C@H]1C(=O)O)C(=O)NCCCCN=C(N)N
inactive: activation [1] -8.33% | Potency [2] | Potency [3]

C=CCc1ccc(OC(C)Cc2ccc(OC)c(OC)c2)c(OC)c1 (stereo unspecified)
inactive: activation [1] -15.2% | Potency [2] | Potency [3]

CS(=O)(=O)N(CC(=O)NCC1CC1)c1cc(C(F)(F)F)ccc1Cl
inactive: activation [1] -13% | Potency [2] | Potency [3]

O=c1[nH]c2ccc(C#CCN3CCC(Cc4ccccc4)CC3)cc2[nH]1
inactive: activation [1] -3.57% | Potency [2] | Potency [3]

C[C@@H]1C/C=C/C=C\C=C\C=C\[C@H](O[C@@H]2O[C@H](C)[C@@H](O)[C@H](N)[C@@H]2O)C[C@@H]2O[C@](O)(C[C@@H](O)C[C@H]3O[C@@H]3/C=C/C(=O)O1)C[C@H](O)[C@H]2C(=O)O
inactive: activation [1] 13.7% | Potency [2] | Potency [3]

CC(C)=CCC[C@](C)(O[C@@H]1O[C@H](CO[C@@H]2O[C@@H](CO)[C@H](O)[C@H]2O[C@@H]2OC[C@@H](O)[C@H](O)[C@H]2O)[C@@H](O)[C@H](O)[C@H]1O)[C@H]1CC[C@]2(C)[C@@H]1[C@H](O)CC1[C@@]3(C)CC[C@H](O[C@@H]4O[C@H](CO)[C@@H](O)[C@H](O)[C@H]4O[C@@H]4O[C@H](CO)[C@@H](O)[C@H](O)[C@H]4O)C(C)(C)C3CC[C@]12C (stereo partly specified)
inactive: activation [1] -6.87% | activity change, negative = inhibition [2] 1.66% [at 11.2 µM] | activity change, negative = inhibition [3] 19.1% [at 11.2 µM]

CC1CCC(=O)CC(O)C(O)CC(=O)O1 (stereo unspecified)
inactive: activation [1] 10.7% | Potency [2] | Potency [3]

CC(=O)c1ccc(OCC(=O)N2CCCCC2)cc1
inactive: activation [1] -3% | Potency [2] | Potency [3]

CC1(C)CC[C@]2(C(=O)O[C@@H]3O[C@H](CO)[C@@H](O)[C@H](O)[C@H]3O)CC[C@]3(C)C(=CCC4[C@@]5(C)CC[C@H](O[C@@H]6O[C@H](C(=O)O)[C@@H](O[C@@H]7O[C@H](CO)[C@@H](O)[C@H](O)[C@H]7O)[C@H](O)[C@H]6O)C(C)(C)C5CC[C@]43C)C2C1 (stereo partly specified)
inactive: activation [1] -26.7% | Potency [2] | Potency [3]

C[C@@H]1CC[C@]2(C(=O)OC3OC(CO)C(O)C(O)C3O)CC[C@]3(C)C(=CCC4[C@@]5(C)CC[C@H](O)[C@](C)(C(=O)O)C5CC[C@]43C)C2[C@]1(C)O (stereo partly specified)
inactive: activation [1] -8.93% | Potency [2] | Potency [3]

C=C1C2=CC(O)C(C)C1(C)CC/C(C)=C/CCC1(C)OC1C2=O (stereo unspecified)
inactive: activation [1] 0.763% | Potency [2] | Potency [3]

CC1[C@@H](O)[C@@H](O)C2[C@]3(C)C(C[C@H]4OC(=O)[C@H](O)[C@]1(O)[C@@]24C)C(C)(O)C[C@H](O)[C@H]3O (stereo partly specified)
inactive: activation [1] -16% | Potency [2] | Potency [3]

CC(O)CCc1ccc(O[C@@H]2O[C@H](CO)[C@@H](O)[C@H](O)[C@H]2O)cc1 (stereo partly specified)
inactive: activation [1] -10.7% | Potency [2] | Potency [3]

CC1(C)CC2=C3C=CC4C5(C)CCC(O)C(C)(C)C5CCC4(C)C3(C)CCC2(C)C(O)C1 (stereo unspecified)
inactive: activation [1] -8.04% | Potency [2] | Potency [3]

C[C@@H]1O[C@@H](O[C@H]2[C@H](O)[C@@H](O[C@@H]3O[C@H](CO)[C@@H](O)[C@H](O[C@@H]4O[C@H](CO)[C@@H](O)[C@H](O)[C@H]4O)[C@H]3O)[C@H](O[C@H]3CC[C@@]4(C)C(=CC[C@@H]5C4CC[C@@]4(C)C5C[C@@H]5OC6(CC[C@@](C)(CO[C@@H]7O[C@H](CO)[C@@H](O)[C@H](O)[C@H]7O)O6)[C@@H](C)[C@@H]54)C3)O[C@@H]2CO)[C@H](O)[C@H](O)[C@H]1O (stereo partly specified)
inactive: activation [1] -25.2% | activity change, negative = inhibition [2] 9.58% [at 11.2 µM] | activity change, negative = inhibition [3] 9.26% [at 11.2 µM]
